# Screening results as filed in PubChem.
# KDM5B inh – KDM5B demethylase inhibition. Q9UGL1. Potency, µM (series often up to 57.7 µM), actives largely listed as inhibitors. 220,000 compounds, 2.6% hits. KDM5B demethylase, FDH-coupled NADH fluorescence (FDH is formaldehyde dehydrogenase); active = well fitted inhibition curve with a large enough effect; also: 0% is about no effect; nearly all actives have a fitted effect of over 70% in size
#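 KDM5BΔAP (200 nM final) in 50 mM HEPES pH 7.5, 0.01% Tween-20 was preincubated 10 min at RT with compound over a concentration range. Substrate mix (H3K4me3 12.5 µM, α-KG 25 µM, Fe²⁺, ascorbate, NAD⁺, FDH) was added, and NADH fluorescence change over 30 min gave dose-response curves.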
# * marks the source's active call; other numbers are inactive results; i = inactive; [ ] = dose if it differs, or a comment. The entries come from a sample that favours hits as a whole. Potency is read from the fitted curve at half-maximal effect.
SMILES,KDM5B inh
CS(=O)(=O)NC(=O)c1ccc(Cl)cc1F,i
COc1cccc(CNC(=O)c2cc3c(N4CCCC4)nc(C)cn3n2)c1,i
CCc1nc2ccccc2c(C(=O)OCC(=O)NC(C)(C)C)c1C,i
CC(=O)Nc1cccc(-c2cc(-c3c(C)noc3C)c3cncn3c2)c1,40µM*
O=C(Cc1ccccc1F)N1CCOc2ccc(CN3CCc4ccccc4C3)cc2C1,i
Cc1nn(C(C)C(=O)NCc2ccco2)c(=O)c2c1sc1ccccc12 (stereo not given),i
O=C1c2cnc(-c3cccc(C(F)(F)F)c3)nc2OCCN1CC1CC1,i
CCc1ccc(C(=O)NC2CCN(c3cc(-c4cccs4)[nH]n3)CC2)cc1,i
O=C(Nc1ccccc1OCC(F)(F)F)C1CCN(c2nc3ccccc3o2)CC1,i
FC(F)(F)C1CN(c2ccc3cc(Cl)ccc3n2)CCO1 (stereo not given),14µM*
CCNC(=O)c1cc(NC(=O)CC)cc2nc(C)ccc12,20µM*
Cc1ccc(N/N=C/c2ccc(F)c(F)c2)cc1Cl,i
CN1CCOc2c(C(=O)NCCC(N)=O)cc(-c3ccccc3O)cc21,32µM*
CC(C)Cc1nc2nccc(-c3ccco3)n2n1,25µM*
COc1ccc(NC(=O)CCCc2nc(C(C)C)no2)cc1OC1CCCC1,i
CCNc1c(NC(=O)NCCCOC)c(=O)oc2ccccc12,i
CCCCCn1c(NCCCOC)nc2c1c(=O)[nH]c(=O)n2C,i
CSc1ccccc1C(=O)Nc1cccc(F)c1,i
O=C(C1CCC1)N1CCC(c2nc(-c3ccc4nc[nH]c4c3)no2)CC1,i
CCc1ccc(NC(=O)Cn2c(N(C)Cc3ccccc3)nc(C)cc2=O)cc1,i
O=C(NCCc1ccc(Cl)cc1)c1cc(-c2ccccc2)n[nH]1,i
CC(C)CCn1c(N2CCN(Cc3c(F)cccc3Cl)CC2)nc2c1c(=O)[nH]c(=O)n2C,i
COC(=O)c1cc(NC(=O)N2CCc3[nH]cnc3C2c2ccc(Cl)cc2)ccc1Cl (stereo not given),i
CSc1cccc(NC(=O)c2cccc(C)c2)c1,i
COCCOC1CN(C2CCN(C(=O)c3ccc(OC)cc3)CC2)C12CCCCC2 (stereo not given),i
SMILES,KDM5B inh
CCOCCCNC(=O)N1CCC(Cc2nc(-c3ccncc3)n[nH]2)CC1,32µM*
Cc1cc(OCCN(C)C)c(C)c2c1CC[C@@H]([C@H](C)C(=O)NCc1ccccc1)C2,i
CC(C)C(C)NC(=O)CSc1ncnc2ccccc12 (stereo not given),i
CN(C)CCNC(=O)C1(C)CN(Cc2ccccc2)Cc2ccc(Nc3ccccc3)nc21 (stereo not given),i
CC(=O)c1cccc(NC(=O)C(c2ccccc2)n2cnc3c2c(=O)n(C)c(=O)n3C)c1 (stereo not given),i
CC(CCc1ccccc1)NC(=O)C1CCN(S(=O)(=O)c2cccc(Cl)c2Cl)CC1 (stereo not given),i
COc1ccc(CC2CN(Cc3cccc(-n4cccn4)c3)CCO2)cc1 (stereo not given),i
Cc1ccc(C)c(-c2cc3c(=O)n(CCNC(=O)c4ccc(N(C)C)cc4)ccn3n2)c1,35µM*
CCS(=O)(=O)N1CCCC(C(=O)NCc2ccncc2)CCNC(=O)CC1 (stereo not given),i
CN(C(=O)CSc1nc2c(=O)[nH]cnc2n1CC1CCCO1)c1ccccc1 (stereo not given),i
Cc1noc(-c2ccn3c(CNC(=O)c4ccncc4)nnc3c2)n1,i
CC1CCC(NC(=O)/C=C/c2cccc(C#N)c2)CC1 (stereo not given),i
CCCNC(=O)NCCN(C)C,i
Cc1cc2cc(-c3c(C)noc3C)nc(NCc3ccccc3)c2o1,i
O=C1CCCN1Cc1nc(-c2ccc(F)c(Cl)c2)no1,i
O=C1NCCOCCN(S(=O)(=O)c2cccc(F)c2)[C@H]2CCC[C@@H]12,i
CC1(CNc2ccccc2)COc2ccc(C(=O)NCc3ccc(F)cc3)cc2N1 (stereo not given),32µM*
COc1cc(C2=NOC(C(=O)Nc3cc(C)nn3-c3ccccc3)C2)cc(OC)c1OC (stereo not given),i
Cc1nn(-c2nc3c(c(=O)n(Cc4ccccc4Cl)c(=O)n3C)n2C)c(C)c1C,i
O=C(NCc1ccc2c(c1)OCO2)C1CCN(c2cc(C(F)(F)F)ncn2)CC1,i
CC(C)=CC1C(C(=O)NCC(C)(C)C(N)=O)C1(C)C (stereo not given),i
CCOc1ccc(CN(C)C(=O)C2CCN(c3nc4ccccc4o3)CC2)cc1OC,i
Cc1noc(C)c1-c1cc2cc(CO)oc2c(N2CCS(=O)(=O)CC2)n1,35µM*
CCn1cc(CN2CCN(C(=O)c3cccs3)CC2)ccc1=O,11µM*
Cc1ccccc1-n1ccnc1SCC(=O)c1ccc(F)c(F)c1,i
SMILES,KDM5B inh
O=C(NC1CCCC1)C1CCCN(C(=O)c2ccc3cc[nH]c3c2)C1 (stereo not given),i
O=C(Cn1ccc(=O)[nH]c1=O)NC(c1ccc(F)cc1)c1cccs1 (stereo not given),i
Cc1ccsc1/C=C(/CC(=O)O)c1nc2ccccc2o1,i
COc1cc(OC)c(C2=CCN(C(=O)c3ccc(OCc4noc(C)n4)cc3)CC2)c(OC)c1,i
CNC(=O)c1cccc(-c2cnc3[nH]cc(CC(=O)NC4CCC4)c3c2)c1,i
Cc1ccc(Cn2c(=O)n(Cc3nc(-c4ccccc4)no3)c(=O)c3ccccc32)cc1,i
CCCN1CCC2(CCN([S+](=O)([O-])c3c(C)noc3C)CC2)Oc2ccccc21,i
O=C(NCc1ccccc1Cn1cccn1)c1cn[nH]c1-c1ccc(Cl)cc1,i
